# According to PubChem BioAssay (NCI):
# Several values for one entry are separate records, joined by “and”; a condition that tells them apart may be missing. Equal values may be shown once. This is part of a sample that, as a whole, favours compounds with a hit. Of some 83,000 tested, about 20% had one in any assay.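 Percent growth is the endpoint: 0 to 100 indicates growth inhibition (40 means 60% inhibition), 0 means no net growth, and negative values indicate cell death.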 Activity calls are given as the source filed them. Rule for the calls: active = growth percent below 10; inactive = the rest.
# Test system: HL-60(TB) leukemia
# Test: NCI-60 one-dose screen, 48 h (100 = growth as untreated, 0 = no growth, -100 = all killed)
# Settings: 10 µM unless noted
row,SMILES,growth
1,CCCCN(CCCC)CCCOC(=O)c1ccc(N)cc1,76.4% (inactive)
2,CCN(CC)C(=O)O/N=C(/C)c1ccccc1,95.5% (inactive)
3,CC1CN(c2oc(-c3ccccc3)nc2C#N)CC(C)O1 (stereo not given),101% (inactive)
4,CN(C)CCC(=O)Nc1ccc(-n2cc(-c3cccc(NC(=S)Nc4cccc(-c5cn(-c6ccc(NC(=O)CCN(C)C)cc6)nn5)c4)c3)nn2)cc1,94% (inactive)
5,O=C(Nc1cccc([N+](=O)[O-])c1)Nc1cccc([N+](=O)[O-])c1,13% (inactive)
6,Cc1c[n+](Cc2ccc3ccccc3c2)cn1Cc1ccc2ccccc2c1,-56.3% (active)
7,O=C(Cn1cc(CN2C(=O)c3ccccc3S2(=O)=O)nn1)Nc1nc2ccccc2s1,113% (inactive)
8,Cc1c2c(nn1C(=O)c1nn(-c3ccc(Cl)cc3)cc1O)-c1ccccc1CC2,-43.4% (active)
9,CNC(=O)Nc1ccc(-c2nc(N3CCOCC3)nc3c2cnn3C2CCOCC2)cc1,11.3% (inactive)
10,Cc1ccc2nc(C[n+]3ccc4ccccc4c3)ccc2c1,26.1% (inactive)
11,O=Nc1ccc(Nc2ccccc2)cc1,-1.72% (active)
12,Clc1ccc(/C=C/c2ccc3ccccc3n2)cc1,-14.2% (active) and 77.3% (inactive) and 60.8% (inactive)
13,COc1ccc(/C=C(\C#N)c2cc(OC)c(OC)c(OC)c2)cc1,-31.4% (active)
14,COc1cc(NS(C)(=O)=O)ccc1Cc1c2ccccc2nc2ccccc12,-2.45% (active)
15,CCCCCCCCn1ccc2cc(NC(=O)Cn3cc(CN4CCCC4)nn3)ccc21,13.8% (inactive)
